The values that follow come from PubChem BioAssay (NCI).

Holding throughout (experiment): NCI-60 one-dose screen, 48 h (100 = growth as untreated, 0 = no growth, -100 = all killed)
Holding throughout (settings): 10 µM unless noted

The subject of assay [1] is T-47D breast.
Assay [2] concerns BT-549 breast.
Assay [3] deals with MDA-MB-435 melanoma.
The subject of assay [4] is SW-620 colon.
Assay [5] relates to MCF7 breast.
The subject of assay [6] is HCT-116 colon.
For assay [7], the system named is HCC-2998 colon.
The test system of assay [8] is KM12 colon.

About 83,000 compounds went through this panel and 20% of them were active in at least one assay; those are over-represented in the sample as a whole.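 The test compound was applied at a single concentration to cells in 96-well plates for 48 hours, and percent growth was recorded.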 Unmarked numbers belong to inactive results. The source made the active and inactive calls. How the source made its calls: active means growth percent below 10; inactive means the rest.

Turning to `CCN1C(=O)N(CC)C2C1NC(=S)N2/N=C/C=C/c1ccccc1` (stereo unspecified), the growth in assay [1] was 46.5%; in assay [2] it was -10.3% (active); in assay [3], -42.1% (active); in assay [4], 25.6%; in assay [5] it was 13.8%; in assay [6] it was 5.71% (active). Moreover, the growth is 19% in assay [7] and 8.65% (active) in assay [8].

Turning to `Cc1c(-c2cnc3ccc(Cl)cc3c2C(=O)O)nnn1-c1ccc(Cl)cc1`, the growth is 88% in assay [1]; 82% in assay [2]; 105% in assay [3]; 112% in assay [4]; 98.5% in assay [5]; 76.7% in assay [6]. In addition, the growth in assay [7] was 102%; in assay [8] it was 109%.

Regarding `Nc1n[nH]c2cccc(C#Cc3cccc(C(=O)Nc4ccc(Cl)c(C(F)(F)F)c4)c3)c12`, the growth in assay [1] was 33.5%; in assay [2], 78.3%; in assay [3], 42.8%; in assay [4], 61.8%; in assay [5], 50.2%; in assay [6], 28.5%. Further, the growth in assay [7] is 49.4%; in assay [8] it was 59.4%.

Regarding `O=C1OCC2=C1C(c1cccc(F)c1)c1cc3c(cc1N2CCO)CCC3` (stereo unspecified), the growth in assay [1] is 52.6%; in assay [2], 39.5%; in assay [3], -36.9% (active); in assay [4], 26.3%; in assay [5], 19.7%; in assay [6] it was 10.5%. Further, the growth in assay [7] was 7.85% (active); in assay [8], 13.4%.

Consider `CNc1nc2ncc(-c3c(C)noc3C)cc2n1Cc1ccccc1`, for which the growth in assay [1] is 54.1%; in assay [2], 60.2%; in assay [3] it was 45.7%; in assay [4], 71.8%; in assay [5], 18.6%; in assay [6], 26%. Further, the growth was 63.4% in assay [7] and 62.1% in assay [8].

Take `COc1ccc(-c2nc(SCCC(C)C)nc(N/N=C(/C)c3ccc(N)cc3)c2C#N)cc1`: the growth is 85% in assay [1]; 96.7% in assay [2]; 104% in assay [3]; 95.2% in assay [4]; 86.1% in assay [5]; 94.3% in assay [6]. In addition, the growth is 97.4% in assay [7] and 92.1% in assay [8].

`O=C(Nc1ccc2[nH]ncc2c1)c1csc(Nc2ccccc2)n1`: the growth in assay [1] was 37.1%; in assay [2] it was 62%; in assay [3], -11.9% (active); in assay [4] it was 21%; in assay [5], 14.1%; in assay [6], 35.3%. The growth is 62.5% in assay [7] and 27.7% in assay [8].

Regarding `COc1ccc(C(c2cc(OC)c(OC)c(OC)c2)n2cncn2)cc1O` (stereo unspecified), the growth is 35% in assay [1]; 11.3% in assay [2]; -46.2% (active) in assay [3]; 29.1% in assay [4]; 17.9% in assay [5]; 7.25% (active) in assay [6]. For the same compound, the growth in assay [7] was 25.3%; in assay [8], 21.8%.

On to `COc1nc2ccccc2cc1/C=C1/C=C(c2ccccc2)NC1=O`, for which the growth in assay [1] was 37.3%; in assay [2] it was 51.4%; in assay [3], -12.5% (active); in assay [4], 27.7%; in assay [5] it was 24.2%; in assay [6], 12.7%. Besides, the growth was 80.6% in assay [7] and 31.5% in assay [8].

`COC(=O)[C@@H](Cc1c[nH]c2ccccc12)NC(=O)[C@H](Cc1ccccc1)NCc1ccncc1`: the growth was 93.2% in assay [1]; 96.5% in assay [2]; 113% in assay [3]; 104% in assay [4]; 110% in assay [5]; 87.4% in assay [6]. Moreover, the growth is 112% in assay [7] and 96.5% in assay [8].

Take `COc1ccc(C2=NN(C=O)C(c3ccc(Oc4nc5c(c(=O)n(C)c(=O)n5C)n4C)c(OC)c3)C2)cc1` (stereo unspecified): the growth is 75.5% in assay [1]; 96.9% in assay [2]; 61.2% in assay [3]; 104% in assay [4]; 77.1% in assay [5]; 83% in assay [6]. Further, the growth in assay [7] is 82.3%; in assay [8], 87.5%.

In the case of `O=C1CCC(C(=O)N/N=C/c2ccc([N+](=O)[O-])cc2)N1` (stereo unspecified), the growth in assay [1] is 99.2%; in assay [2], 106%; in assay [3] it was 102%; in assay [4] it was 105%; in assay [5], 94.8%; in assay [6], 105%. Moreover, the growth in assay [7] is 95.3%; in assay [8], 105%.

`CS(=O)(=O)c1ccc(/C(=N/NC(N)=S)c2ccc(F)cc2)cc1`: the growth is 88.2% in assay [1]; 102% in assay [2]; 102% in assay [3]; 101% in assay [4]; 89.9% in assay [5]; 95.7% in assay [6]. In addition, the growth is 104% in assay [7] and 101% in assay [8].

On to `C=C(C)[C@@H]1CC[C@]2(C(=O)NC(C)=O)CC[C@]3(C)[C@H](CC[C@@H]4[C@@]5(C)CCCNC(C)(C)[C@@H]5CC[C@]43C)[C@@H]12`, for which the growth was 17.6% in assay [1]; 63.1% in assay [2]; -88.7% (active) in assay [3]; -50% (active) in assay [4]; -17.3% (active) in assay [5]; -69.7% (active) in assay [6]. The growth is -58.3% (active) in assay [7] and -2.16% (active) in assay [8].

For the compound `Nc1ncc(-c2ccc3ncnc(N4CCc5ccc(Cl)cc54)c3c2)cn1`, the growth is -7.59% (active) in assay [1]; -25% (active) in assay [2]; 7.35% (active) in assay [3]; 0.122% (active) in assay [4]; 10.6% in assay [5]; -30.6% (active) in assay [6]. Besides, the growth in assay [7] was 5.87% (active); in assay [8], 6.87% (active).

Regarding `O=C(O)c1nn(-c2ccc(Cl)cc2)nc1N1CCCC1`, the growth in assay [1] is 94.4%; in assay [2] it was 95.4%; in assay [3], 100%; in assay [4] it was 90.6%; in assay [5], 91%; in assay [6], 101%. For the same compound, the growth in assay [7] was 103%; in assay [8], 107%.

Consider `CC(=O)O[C@H]1CC[C@@]2(C)C(=CC[C@@H]3[C@@H]2CC[C@]2(C)C(Cl)=C(c4nc5ccc(Cl)cn5c4NC(C)(C)C)C[C@@H]32)C1`, for which the growth in assay [1] was 94.4%; in assay [2] it was 105%; in assay [3], 93.8%; in assay [4], 98.3%; in assay [5] it was 91.9%; in assay [6], 86.6%. Besides, the growth was 112% in assay [7] and 94.5% in assay [8].

On to `O=c1c(Cc2ccc(F)cc2)cc(-c2ccccc2)nn1C/C(=N/O)c1ccccc1`, for which the growth in assay [1] is 11.8%; in assay [2] it was 48.4%; in assay [3] it was 48.8%; in assay [4] it was 58.7%; in assay [5], 26.2%; in assay [6], 35.1%. Further, the growth in assay [7] is 61.3%; in assay [8], 34.7%.

`COc1ccc2c(c1)C(c1c[nH]c3ccccc13)(c1c[nH]c3ccccc13)CCO2`: the growth in assay [1] is -6.36% (active); in assay [2], 55.6%; in assay [3], 49.9%; in assay [4] it was 61.9%; in assay [5] it was 30.7%; in assay [6] it was 18.8%. Besides, the growth in assay [7] is 72.4%; in assay [8], 46.2%.

As for `COc1ccc(/C(C)=C(\c2ccc(Cl)cc2)c2ccc(OCCCN(C)C)cc2)cc1`, the growth in assay [1] is 58.1%; in assay [2], 82.3%; in assay [3] it was 39%; in assay [4] it was 46.3%; in assay [5], 36.9%; in assay [6] it was 37.4%. Moreover, the growth in assay [7] was 100%; in assay [8], 56.5%.

Take `Cc1cc(=O)oc2cc(Oc3nc(-c4ccccc4)cn4c(-c5ccccc5)cnc34)ccc12`: the growth was 38.5% in assay [1]; 82.6% in assay [2]; 72.1% in assay [3]; 88.3% in assay [4]; 50.5% in assay [5]; 39.3% in assay [6]. The results for the growth in assay [7] and in assay [8] were 81% and 75.5%, respectively.

Consider `COC(=O)CNC(=O)c1ccc(NC(=O)c2[nH]c(C)c(Cl)c2Cl)c(O[C@H]2CCNC2)c1`, for which the growth was 101% in assay [1]; 102% in assay [2]; 105% in assay [3]; 103% in assay [4]; 105% in assay [5]; 96.1% in assay [6]. The growth in assay [7] is 115%; in assay [8] it was 104%.

With `CC(C)(C)CC(C)(C)Nc1c(-c2c(O)c3ccccc3oc2=O)nc2sccn12`, the growth is 84.8% in assay [1]; 111% in assay [2]; 104% in assay [3]; 96.9% in assay [4]; 91.7% in assay [5]; 98.2% in assay [6]. Besides, the values for the growth in assay [7] and in assay [8] were 98.5% and 107%, respectively.

Regarding `CCCN1C2CCC1/C(=C\c1ccc(OC)cc1)C(=O)/C2=C/c1ccc(OC)cc1`, the growth in assay [1] was 45.3%; in assay [2], 87.2%; in assay [3], 63.5%; in assay [4], 90.4%; in assay [5], 75.8%; in assay [6] it was 61.9%. Moreover, the growth in assay [7] was 91.9%; in assay [8], 74.2%.

For `O=C1N/C(=N/N=C(c2ccccc2)c2ccccc2)S/C1=C\c1ccc(Br)cc1`, the growth in assay [1] is 84.7%; in assay [2], 97%; in assay [3] it was 103%; in assay [4], 90.7%; in assay [5], 99.6%; in assay [6] it was 81.8%. The growth in assay [7] was 99.5%; in assay [8], 92.9%.

Take `COc1ccc(-n2c(=O)n(-c3ccc(-c4nc5ccc(F)cc5s4)cc3)c(=O)c3cccnc32)cc1`: the growth in assay [1] is 73.5%; in assay [2], 99.7%; in assay [3], 102%; in assay [4] it was 106%; in assay [5], 92.2%; in assay [6], 91.5%. Moreover, the growth in assay [7] is 91.4%; in assay [8], 102%.

With `Cc1ccc(S(=O)(=O)N(CCC(=O)O)c2ccccc2)cc1`, the growth in assay [1] is 100%; in assay [2], 93.2%; in assay [3], 107%; in assay [4], 104%; in assay [5] it was 91.8%; in assay [6], 95.1%. The growth in assay [7] is 112%; in assay [8] it was 98.9%.
